# Source: PubChem
# miR-122 sensor: miR-122 inhibition in Huh7 cells | Huh7 miR-122 Renilla luciferase sensor, 48 h; neutral wells = 0, positive control = 100 | activation (reporter increase), % at 12.5 µM | 340,000 compounds, 0.3% hits;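 active means mean replicate activation score at least 90 and every replicate individually at or above 90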;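 further: higher luciferase means less miR-122 activity so hits act as miR-122 inhibitors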
# RAD52 anneal inh: inhibitors of human RAD52 DNA annealing; 360,000 compounds, 0.46% hits; P43351; inhibition, % at 18.7 µM; recombinant RAD52 DNA annealing, FRET fluorescence; AID 651710;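 active means every replicate showing at least 50% inhibition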
# NSD2 HMT inh: NSD2 (human) methyltransferase inhibition | O96028 | AID 743445 | inhibition, % at 12.5 µM | NSD2 peptide methylation, AlphaScreen, 120 min | 310,000 compounds, 0.54% hits; in the data active means inhibition above about 50%
# MLL AF4-AF9 inh: inhibitors of human MLL-AF4/AF9 interaction. P42568. AlphaScreen, biotin-AF4 peptide binding to FLAG-AF9. inhibition, % at 10 µM. 350,000 compounds, 0.47% hits. AID 651704;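 active means every replicate reaching a set inhibition limit, whatever the replicate mean, cut at about 25% in these data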
# Target sequence (P42568 whole entry, looked up): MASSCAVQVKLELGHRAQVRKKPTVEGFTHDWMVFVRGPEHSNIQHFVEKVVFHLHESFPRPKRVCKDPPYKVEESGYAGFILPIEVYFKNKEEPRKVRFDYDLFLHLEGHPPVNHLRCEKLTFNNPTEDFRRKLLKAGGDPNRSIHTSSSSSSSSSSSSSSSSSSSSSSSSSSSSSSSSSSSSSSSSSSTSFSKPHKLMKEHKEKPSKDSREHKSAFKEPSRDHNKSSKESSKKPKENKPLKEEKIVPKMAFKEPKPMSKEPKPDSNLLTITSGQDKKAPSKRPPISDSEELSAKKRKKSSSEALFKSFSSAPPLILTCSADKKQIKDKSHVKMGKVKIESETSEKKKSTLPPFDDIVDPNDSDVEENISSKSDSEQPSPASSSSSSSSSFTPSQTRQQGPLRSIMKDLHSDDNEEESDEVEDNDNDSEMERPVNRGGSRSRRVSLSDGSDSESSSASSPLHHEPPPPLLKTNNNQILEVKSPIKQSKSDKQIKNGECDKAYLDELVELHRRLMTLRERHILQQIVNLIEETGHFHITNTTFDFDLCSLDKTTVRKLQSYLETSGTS
# CASP6 VEID inh: blocks human caspase-6 cleavage activity | P55212 | purified caspase-6, Z-VEID-R110 cleavage fluorescence | inhibition, % at 12.5 µM | 350,000 compounds, 0.53% hits | AID 686996;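 active means mean inhibition across replicates at least about 35%, with every replicate also reaching that limit, limit read from the data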
# Hits are given with their value; . = inactive; / = not tested or not shown. The list is not random: actives were taken first. Their share in the collection is about 1.5%.
SMILES,miR-122 sensor,RAD52 anneal inh,NSD2 HMT inh,MLL AF4-AF9 inh,CASP6 VEID inh
C[C@@H]1CN([C@H](C)CO)C(=O)c2cc(NS(=O)(=O)c3cccs3)ccc2O[C@H]1CN(C)C(=O)NC1CCCCC1,.,.,/,.,.
C[C@H](CO)N1C[C@H](C)[C@@H](CN(C)CC2CC2)OCCCC[C@H](C)Oc2ccc(NS(=O)(=O)c3ccccc3)cc2C1=O,.,.,/,.,.
C[C@@H]1CCCCO[C@@H](CN(C)Cc2ccc3c(c2)OCO3)[C@H](C)CN([C@H](C)CO)C(=O)c2cc(NC(=O)Nc3ccc4c(c3)OCO4)ccc2O1,.,.,/,32.0,.
Cc1ccccc1NC1=C/C(=N\S(=O)(=O)c2cccs2)c2ccccc2C1=O,.,/,.,/,/
CCN(c1ccccc1)c1cc2ccccc2c(=O)[nH]1,.,.,.,.,65
CCc1ccccc1OCC(=O)OCC(=O)N1CC(=O)Nc2ccccc21,/,.,.,.,60
CCC(=O)Nc1ccc2c(c1)C(=O)N(C)C[C@H](OC)[C@H](C)CN(CC1CCCCC1)[C@@H](C)CO2,.,.,/,.,/
C[C@@H]1CN([C@H](C)CO)C(=O)c2cc(NC(=O)c3ccccc3)ccc2O[C@@H](C)CCCCO[C@H]1CN(C)S(C)(=O)=O,.,/,/,/,/
CCOCC(=O)Nc1c(C(=O)N2CCN(c3ncccn3)CC2)oc2ccccc12,125.3,.,.,.,.
Cn1c(=O)n(C)c2cc(NS(=O)(=O)c3ccc(C(C)(C)C)cc3)ccc21,107,.,.,.,.
COCCn1c(SCC(=O)Nc2ccccc2OC)nc2c([nH]c3ccccc32)c1=O,/,.,.,.,70
CC(=O)Nc1ccc(S(=O)(=O)Nc2cccc(-c3nc4ccccc4o3)c2)cc1,138,/,.,/,/
O=C1C2=C(c3ccccc31)[N+](=O)[C@@H]1CCCC[C@@H]1N2[O-],.,.,.,.,63
O=C1C(Nc2ccccc2)=C(N2CCCCC2)C(=O)c2ccccc21,.,/,94,/,/
CN(C)CCCCCCNC(=O)[C@@H]1C[C@@H]2C(=O)N3CCC[C@H]3C(=O)N2[C@@H]1c1ccc(O)cc1,/,.,/,29,.
O=C(c1cccnc1)N1CC[C@@H]2[C@H](CO)Nc3ccc(-c4cccc(F)c4)cc3[C@@H]21,.,.,/,.,.
CC(C)CNC(=O)C1(C)CCCCCN1C(=O)c1cccnc1 (configuration not stated),.,.,.,.,55.6
COc1ccc2c3c(n(C)c2c1)[C@H](CO)N(C(=O)c1ccncc1)CC31CN(CC2CC2)C1,/,.,/,.,.
C[C@H](CO)N1C[C@H](C)[C@H](CN(C)Cc2ccc3c(c2)OCO3)OCCCC[C@H](C)Oc2ccc(NC(=O)Nc3ccccc3)cc2C1=O,.,56.3,/,.,.
CO[C@@H]1CN(C)C(=O)c2ccc(NC(=O)Cc3ccccc3)cc2OC[C@H](C)N(C(C)=O)C[C@H]1C,.,.,/,.,/
CCOC(=O)C1=C(C)NC2=C(C(=O)CC(c3cccs3)C2)C1c1cccs1 (configuration not stated),94.6,/,.,/,/
CCCC(=O)Nc1ccc2c(c1)C(=O)N(C)[C@H]1CC[C@@H](CC(=O)Nc3cn(C)nc3C)O[C@@H]1CO2,.,.,/,.,.
O=C(C[C@@H]1C=C[C@@H](NC(=O)NC2CCCCC2)[C@H](CO)O1)NCc1ccc(Cl)cc1,/,.,/,.,.
C[C@H]1CN([C@@H](C)CO)S(=O)(=O)c2ccc(-c3ccc(F)cc3)cc2O[C@@H]1CN(C)C,.,.,/,.,.
Cc1noc(C)c1S(=O)(=O)Nc1ccc2c(c1)CC(=O)N([C@H](C)CO)C[C@@H](C)[C@H](CN(C)C(=O)Nc1cccc3ccccc13)O2,.,.,/,.,.
SMILES,miR-122 sensor,RAD52 anneal inh,NSD2 HMT inh,MLL AF4-AF9 inh,CASP6 VEID inh
C[C@H](CO)N1C[C@H](C)[C@H](CN(C)C(=O)Nc2ccc(F)cc2)Oc2ncc(C#C[C@@H](C)O)cc2C1=O,.,.,/,.,.
Cc1ccnc(NC(=O)c2cccc(NC(=O)c3cccc(Cl)c3)c2)c1,/,/,.,/,/
COc1ccc(C2CC(c3cccs3)=NN2S(=O)(=O)c2ccc(C)cc2)cc1 (configuration not stated),.,/,.,/,/
COc1ccc2c3c(n(C)c2c1)[C@@H](CO)N(C(=O)C1CCC1)CC31CCN(C(=O)Nc2cccc(F)c2)CC1,/,.,/,.,.
COCC(=O)N1CC2(C1)[C@@H](c1ccc(-c3ccc(F)cc3)cc1)[C@@H](CO)N2C(C)=O,/,.,/,.,.
Cc1ccc(S(=O)(=O)Nc2c(C)ccc3nsnc23)cc1,138,/,.,/,/
N=C1/C(=C/c2ccc(-c3cccc(C(=O)O)c3)o2)C(=O)N=C2SC(CC(=O)N3CCOCC3)=NN12,.,.,84,.,.
CCn1c(SCC(=O)Nc2ccc(C)cc2)nc2sc3c(c2c1=O)CCN(C)C3,.,.,.,.,.
CCC(=O)N1C[C@H](C)[C@@H](OC)CN(C)C(=O)c2cc(NS(C)(=O)=O)ccc2OC[C@H]1C,.,.,/,.,.
O=C(NCc1ccccn1)[C@H]1[C@H](CO)[C@H]2Cn3c(cccc3=O)[C@@H]1N2CC1CCCCC1,.,51,/,.,.
